Results filed as inconclusive are left out. A number with no mark means an inactive call. Activity calls are given as the source filed them. Calls follow the shape of the dose curve; as a rule, active = well fitted inhibition curve with a large enough effect; inconclusive = small, poorly fitted or top-dose-only effect; inactive = flat fitted curve, though single readings scatter. Where a SMILES comes first, the peptide text is derived from it. Bridges are numbered along the chain shown (N, C = ends). [ ]: non-standard residue; d: D form. The star is where a group is joined. Dab(CH2SO3H) = N[C@@H](CCNCS(=O)(=O)O)C(=O)O; X3 = CC[C@@H](C)CCCCC(=O)*; Dab = NCC[C@H](N)C(=O)O
Assay: P-glycoprotein substrates identified in KB-8-5-11 adenocarcinoma cell line, qHTS therapeutic library screen (AID 1346987); also: nearly all actives have a fitted effect of over 65% in size
Conditions: KB-8-5-11 (P-gp overexpressing) viability, CellTiter-Glo, 72 h; series mostly up to 44.5 µM; activity change, negative = cytotoxicity: at the top concentration
In short: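 Steps: plate 500 KB-8-5-11 cells/well in DMEM + 10% FCS (colchicine removed); pin compounds in dose-response; incubate 72 h, 37 degree C, 5% CO2; add CellTiter-Glo, 5 min; read luminescence.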
% is scaled to controls: 0 for no effect and ±100 for the full control effect; potency is read from the fitted curve at half-maximal effect.

Row | SMILES | outcome | activity change, negative = cytotoxicity | Potency
1 | COC(=O)c1cc(CN2CCN(C(=N)N)CC2)cc(C(=O)N2CCN(C(=O)c3ccc(C(=N)N)cc3)CC2)c1 | inactive |  | 
2 | CC[C@@H](C)CCCCC(=O)N[C@@H](CCNCS(=O)(=O)O)C(=O)N[C@H](C(=O)N[C@@H](CCNCS(=O)(=O)O)C(=O)N[C@H]1CCNC(=O)[C@H]([C@@H](C)O)NC(=O)[C@H](CCNCS(=O)(=O)O)NC(=O)[C@H](CCNCS(=O)(=O)O)NC(=O)[C@H](CC(C)C)NC(=O)[C@@H](CC(C)C)NC(=O)[C@H](CCNCS(=O)(=O)O)NC1=O)[C@@H](C)O (X3-[Dab(CH2SO3H)]T[Dab(CH2SO3H)][Dab][Dab(CH2SO3H)][dL]L[Dab(CH2SO3H)][Dab(CH2SO3H)]T; lactam 4-C) |  | 0.693% | 
3 | C=CC(C)(C)C12CC3C(=O)NC(Cc4cnc[nH]4)C(=O)N3C1Nc1ccccc12 (centres undefined) |  | 6.93% | 
4 | CC(CO[C@@H]1O[C@H](COC(=O)/C=C/c2ccc(O)c(O)c2)[C@@H](O)[C@H](O)[C@H]1O)C1(O)COC(=O)C1 (some centres undefined) |  | -5.06% [at 17.3 µM] | 
5 | CC(=O)OC[C@@]12[C@H](O)C[C@]3(C)C(=CCC4[C@@]5(C)CC[C@H](O[C@@H]6O[C@H](C(=O)O)[C@@H](O[C@@H]7O[C@H](CO)[C@@H](O)[C@H](O)[C@H]7O)[C@H](O)[C@H]6O[C@@H]6O[C@H](CO)[C@@H](O)[C@H](O)[C@H]6O)[C@](C)(CO)C5CC[C@]43C)[C@@H]1CC(C)(C)[C@@H](OC(C)=O)[C@@H]2O (some centres undefined) |  | 4.33% [at 9.29 µM] | 
6 | CCCC(N[C@@H](C)C(=O)N1[C@H](C(=O)O)C[C@@H]2CCCC[C@@H]21)C(=O)OCC (some centres undefined) | inactive |  | 
7 | CC(=O)O[C@@H]1C[C@@]23C[C@@]24CC[C@H](OC2OC[C@@H](O)[C@H](O)[C@H]2O)C(C)(C)[C@@H]4CC[C@H]3[C@]2(C)CC3OC4(C[C@@H](C)C3[C@@]12C)OCC1(C)OC14 (some centres undefined) | inactive [at 17.3 µM] |  | 
8 | CON(C)C(=O)N1N=C(c2cc(F)ccc2F)S[C@@]1(CCCN)c1ccccc1 |  |  | 164 nM (active)
9 | CC[C@H]1OC(=O)C[C@@H](O)[C@H](C)[C@@H](O[C@@H]2O[C@H](C)[C@@H](O)[C@H](N(C)C)[C@H]2O)[C@@H](CCN2C[C@H](C)C[C@H](C)C2)C[C@@H](C)C(=O)/C=C/C(C)=C/[C@@H]1CO[C@@H]1O[C@H](C)[C@@H](O)[C@@H](OC)[C@H]1OC |  |  | inactive
10 | CC1CCC2(C)C(CC(O)C(O)C23CO3)C1(C)CCC1=CC(=O)OC1O (centres undefined) |  | -5.79% | 
11 | C=CC1(C)C=C2C(O)CC3C(C)(C(=O)O)CCCC3(C)C2CC1 (centres undefined) | inactive |  | 
12 | CC(=O)OC1C(O)C(C)=C(CCC(C)CC(=O)O)C2(C)CCCC(C)(C)C12 (centres undefined) |  | 7.18% | 
13 | CC1(C)O[C@@H]2C[C@H]3[C@@H]4CCC5=CC(=O)C=C[C@]5(C)[C@H]4[C@@H](O)C[C@]3(C)[C@]2(C(=O)CO)O1 |  | -2.59% | 
14 | O=C1CC(c2ccc([N+](=O)[O-])cc2)=NN1c1ccccc1 |  | 7.46% | 
15 | N#Cc1ccnc(N2C(=O)CC[C@H]2C(=O)N(c2cncc(F)c2)[C@H](C(=O)NC2CC(F)(F)C2)c2ccccc2Cl)c1 |  | -20.7% | 
16 | CCCCCCCC/C=C\CCCCCCCC(=O)O |  | -2.14% | 
17 | C[C@]1(OC(=O)/C=C/c2ccccc2)C[C@H](O)[C@]2(O)C=CO[C@@H](O[C@@H]3O[C@H](CO)[C@@H](O)[C@H](O)[C@H]3O)C12 (some centres undefined) | inactive [at 17.3 µM] |  | 
18 | CCC(=O)N[C@@H]1Cc2ccccc2[C@H](c2ccccc2)C1 |  | -6.55% | 
19 | COc1cc(CC(COC2OC(CO)C(O)C(O)C2O)c2cc(/C=C/CO)cc(OC)c2O)ccc1O (centres undefined) |  | 9.07% [at 17.3 µM] | 
20 | COc1ccc2cc(OCC3(C(=O)O)CN(C(=O)c4ccc(F)cc4)C3)ccc2c1 | inactive |  | 

Row | SMILES | outcome | activity change, negative = cytotoxicity | Potency
21 | C=C/C=C/[C@@H]1OC[C@H](/C=C/C=C/C)[C@H]1O | inactive [at 93.4 µM] |  | 
22 | CC1(C)CCCC2(C)C1C(O)C=C(CO)C2(O)C(=O)O (centres undefined) |  | 8.34% | 
23 | C=C1C2=CC(O)C(C)C1(C)CC/C(C)=C/CCC1(C)OC1C2=O (centres undefined) | inactive |  | 
24 | NC(=O)c1ccc(OCC2NC(=O)C3CCCN3C2=O)cc1 (centres undefined) | inactive |  | 
25 | C=CC1C(O[C@@H]2O[C@H](CO)[C@@H](O)[C@H](O)[C@H]2O)OC=C(C(=O)OC)C1CC(=O)O (some centres undefined) | inactive [at 17.3 µM] |  | 
26 | O=C(/C=C/c1ccc(O)cc1)OC[C@]12O[C@H]1[C@@H](O)[C@@H]1C=CO[C@@H](O[C@@H]3O[C@H](CO)[C@@H](O)[C@H](O)[C@H]3O)[C@@H]12 | inactive [at 17.3 µM] |  | 
27 | C/C=C/C1=CC2=CC(=O)C(C)(O)C(OC(=O)c3c(C)cc(O)cc3O)C2CO1 (centres undefined) |  | 6.83% | 
28 | C=C1C(OC(C)=O)C(=O)C2C(C)(C)C(OC(C)=O)CCC2(C)C1CC(OC(C)=O)/C(C)=C/COC(C)=O (centres undefined) |  | 0.406% [at 17.3 µM] | 
29 | C=C1C[C@]23C[C@H]1CC[C@H]2[C@@]12C=C[C@H](O)[C@@](C)(C(=O)O1)[C@H]2[C@@H]3C(=O)O |  | 9.21% | 
30 | O=C1[C@H](O[C@@H]2O[C@H](CO)[C@@H](O)[C@H](O)[C@H]2O)Oc2ccccc2N1O | inactive |  | 
31 | CC(C(=O)O)c1ccc(N2Cc3ccccc3C2=O)cc1 (centres undefined) |  | -27% | 
32 | COC(=O)[C@]12C(=O)C(C)=C(O)[C@@]1(C)C(C)=CC1[C@@]34CC[C@@H](OC(C)=O)C(C)(C)C3[C@H](C[C@]12C)OC4=O (some centres undefined) |  | 7.73% [at 17.3 µM] | 
33 | CC(=O)O[C@@H]1[C@@H](OC(=O)/C=C/c2ccccc2)[C@H](C)O[C@@H](O[C@H]2[C@@H]3C=CO[C@@H](O[C@@H]4O[C@H](CO)[C@@H](O)[C@H](O)[C@H]4O)[C@@H]3[C@@]3(CO)O[C@@H]23)[C@@H]1OC(C)=O | inactive [at 17.3 µM] |  | 
34 | OCC1OC(Oc2cc(O)c3c(c2)OC(c2ccc(O)cc2)C(O)C3)C(O)C1O (centres undefined) | inactive [at 17.3 µM] |  | 
35 | CC(=O)N1c2ccccc2C2(O)CC3C(=O)NC(CC(C)C)C(=O)N3C12 (centres undefined) | inactive |  | 
36 | CC1(C)CCCC2(C)C(CO)C3CCC2C31 (centres undefined) |  | 7.35% | 
37 | C=C1CCC[C@]2(C)C[C@]3(O)OC(=O)C(C)=C3C[C@@H]12 | inactive |  | 
38 | COc1c(C)c(C(=O)c2ccc(N)c(C(=O)O)c2)n2ccccc12 |  |  | inactive
39 | COc1ccc(C[C@H](N)C(=O)N[C@H]2[C@@H](O)[C@H](n3cnc4c(N(C)C)ncnc43)O[C@@H]2CO)cc1 |  | -6.91% | 

From PubChem BioAssay (NCATS)
